# In the supplement of paper PMC10849652:
# Targets with a hit are over-represented here; the source holds about 7,900 in all. About 0.6% of all pairs of compound and target were hits. Values without a mark were called inactive.
# What was measured:
# Experiment in all cases: log2 fold change, soluble protein after heating vs DMSO (PISA); higher = thermal stabilisation; K562 cells, 10 uM, 30 min; active = over 0.2 and 3.5 SD of the protein, either way, in both replicates (recomputed)
# [1] = target: YAE1 (UniProt Q9NRH1)
# Summary of the method: (§1)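 K562 cells at 2×10^6 cells/mL were exposed to 10 μM compound for 30 min, then aliquots were heated for 3 min across 48°C-58°C, pooled, and extracted in PBS containing 0.5% NP-40 at 4°C. The supernatant after 21,000xg for 90 min was taken as soluble protein and measured by TMTpro 16plex LC-MS/MS with channel sums equalised. Thermal stability is reported relative to control samples, with values from duplicates. Fold changes are given on a log2 scale.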
# [2] = target: YBX1 (UniProt P67809)
# Summary of the method: as §1
# [3] = target: YES1 (UniProt P07947)
# Summary of the method: as §1
# [4] = target: YIPF4 (UniProt Q9BSR8)
# Summary of the method: as §1
# [5] = target: YIPF5 isoform 3 (UniProt Q969M3)
# Summary of the method: as §1
# [6] = target: YIPF6 (UniProt Q96EC8)
# Summary of the method: as §1
# [7] = target: YLPM1 (UniProt P49750)
# Summary of the method: as §1
# [8] = target: YOD1 (UniProt Q5VVQ6)
# Summary of the method: as §1
# [9] = target: YPEL5 (UniProt P62699)
# Summary of the method: as §1
# [10] = target: YWHAB (UniProt P31946)
# Summary of the method: as §1
# [11] = target: YWHAQ (UniProt P27348)
# Summary of the method: as §1
# [12] = target: YWHAZ (UniProt E7ESK7)
# Summary of the method: as §1
# [13] = target: YWHAZ (UniProt P63104)
# Summary of the method: as §1
# [14] = target: YY1 (UniProt P25490)
# Summary of the method: as §1
# [15] = target: ZADH2 (UniProt Q8N4Q0)
# Summary of the method: as §1
# [16] = target: ZBTB21 (UniProt Q9ULJ3)
# Summary of the method: as §1
# [17] = target: ZBTB43 (UniProt O43298)
# Summary of the method: as §1
# [18] = target: ZC3H18 (UniProt Q86VM9)
# Summary of the method: as §1
# [19] = target: ZBTB17 isoform 2 (UniProt Q13105)
# Summary of the method: as §1
# Chain of YPEL5 (P62699 whole entry, looked up): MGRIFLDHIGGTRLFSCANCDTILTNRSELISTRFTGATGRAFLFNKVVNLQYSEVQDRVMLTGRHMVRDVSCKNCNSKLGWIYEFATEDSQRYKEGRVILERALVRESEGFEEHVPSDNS
# Chain of YOD1 (Q5VVQ6 whole entry, looked up): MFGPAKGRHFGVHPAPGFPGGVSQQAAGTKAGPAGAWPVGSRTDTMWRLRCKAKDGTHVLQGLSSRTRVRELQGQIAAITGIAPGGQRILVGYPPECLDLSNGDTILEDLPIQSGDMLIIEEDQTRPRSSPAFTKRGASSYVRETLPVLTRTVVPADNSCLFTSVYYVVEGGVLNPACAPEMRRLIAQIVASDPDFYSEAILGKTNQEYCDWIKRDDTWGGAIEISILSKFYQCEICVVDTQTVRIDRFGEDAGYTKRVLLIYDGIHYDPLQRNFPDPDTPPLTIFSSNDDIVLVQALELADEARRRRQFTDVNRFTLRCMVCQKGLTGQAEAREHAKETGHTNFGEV
# Chain of ZC3H18 (Q86VM9 whole entry, looked up): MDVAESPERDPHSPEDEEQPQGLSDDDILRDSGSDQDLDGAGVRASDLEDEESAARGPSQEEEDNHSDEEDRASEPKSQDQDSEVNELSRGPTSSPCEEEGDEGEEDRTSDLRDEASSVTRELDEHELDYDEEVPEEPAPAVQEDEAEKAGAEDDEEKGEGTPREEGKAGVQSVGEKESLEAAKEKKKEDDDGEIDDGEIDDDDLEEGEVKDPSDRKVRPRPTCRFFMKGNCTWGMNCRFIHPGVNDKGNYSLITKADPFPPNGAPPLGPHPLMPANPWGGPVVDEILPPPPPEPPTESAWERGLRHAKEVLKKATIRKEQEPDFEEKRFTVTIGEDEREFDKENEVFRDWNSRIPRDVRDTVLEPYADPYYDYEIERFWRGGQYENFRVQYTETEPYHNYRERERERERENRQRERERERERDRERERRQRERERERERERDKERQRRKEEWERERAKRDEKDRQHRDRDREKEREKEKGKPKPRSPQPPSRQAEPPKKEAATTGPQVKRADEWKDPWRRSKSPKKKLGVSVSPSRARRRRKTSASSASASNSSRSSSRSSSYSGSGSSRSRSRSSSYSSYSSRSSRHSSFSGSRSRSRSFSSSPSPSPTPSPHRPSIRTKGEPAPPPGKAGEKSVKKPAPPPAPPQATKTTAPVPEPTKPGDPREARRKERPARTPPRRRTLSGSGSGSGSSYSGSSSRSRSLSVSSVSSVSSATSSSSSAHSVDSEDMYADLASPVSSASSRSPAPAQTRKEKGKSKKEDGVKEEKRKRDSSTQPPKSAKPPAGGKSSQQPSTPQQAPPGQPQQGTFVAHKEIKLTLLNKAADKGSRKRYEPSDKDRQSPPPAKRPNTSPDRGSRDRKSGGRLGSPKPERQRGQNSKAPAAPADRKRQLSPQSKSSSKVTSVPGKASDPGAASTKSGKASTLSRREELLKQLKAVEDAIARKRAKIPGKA
# Chain of YY1 (P25490 whole entry, looked up): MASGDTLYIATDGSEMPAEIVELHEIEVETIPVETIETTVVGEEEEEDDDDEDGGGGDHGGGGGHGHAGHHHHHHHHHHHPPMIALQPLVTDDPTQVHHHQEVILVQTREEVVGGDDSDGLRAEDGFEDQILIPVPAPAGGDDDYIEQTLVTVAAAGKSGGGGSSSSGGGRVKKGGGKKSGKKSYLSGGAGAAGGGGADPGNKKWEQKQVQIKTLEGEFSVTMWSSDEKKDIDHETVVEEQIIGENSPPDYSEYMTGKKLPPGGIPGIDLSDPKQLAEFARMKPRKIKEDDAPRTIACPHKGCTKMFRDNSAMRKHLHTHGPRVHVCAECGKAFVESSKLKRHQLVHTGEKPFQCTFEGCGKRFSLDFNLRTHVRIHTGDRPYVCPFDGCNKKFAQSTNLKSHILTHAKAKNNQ
# Chain of YES1 (P07947 whole entry, looked up): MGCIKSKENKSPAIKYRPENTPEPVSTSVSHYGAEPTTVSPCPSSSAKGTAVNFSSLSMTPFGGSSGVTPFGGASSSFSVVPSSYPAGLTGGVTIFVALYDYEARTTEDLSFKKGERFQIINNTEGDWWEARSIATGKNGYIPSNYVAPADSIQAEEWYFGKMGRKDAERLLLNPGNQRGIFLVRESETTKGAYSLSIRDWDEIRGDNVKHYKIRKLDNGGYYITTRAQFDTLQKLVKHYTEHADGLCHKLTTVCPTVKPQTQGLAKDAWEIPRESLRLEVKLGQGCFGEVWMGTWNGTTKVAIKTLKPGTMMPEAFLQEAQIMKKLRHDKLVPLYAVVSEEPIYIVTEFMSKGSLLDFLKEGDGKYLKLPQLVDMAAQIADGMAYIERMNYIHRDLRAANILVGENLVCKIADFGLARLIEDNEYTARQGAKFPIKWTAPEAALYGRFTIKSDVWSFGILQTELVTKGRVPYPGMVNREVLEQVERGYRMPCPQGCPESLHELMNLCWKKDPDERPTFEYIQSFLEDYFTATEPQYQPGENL
# Chain of YIPF4 (Q9BSR8 whole entry, looked up): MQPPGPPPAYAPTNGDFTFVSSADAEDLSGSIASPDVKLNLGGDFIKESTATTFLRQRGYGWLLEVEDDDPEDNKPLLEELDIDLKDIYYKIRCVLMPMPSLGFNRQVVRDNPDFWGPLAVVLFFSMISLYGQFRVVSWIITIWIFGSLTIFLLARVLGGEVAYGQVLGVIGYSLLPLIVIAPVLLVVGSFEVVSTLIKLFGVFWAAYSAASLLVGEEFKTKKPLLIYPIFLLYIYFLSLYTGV
# Chain of ZADH2 (Q8N4Q0 whole entry, looked up): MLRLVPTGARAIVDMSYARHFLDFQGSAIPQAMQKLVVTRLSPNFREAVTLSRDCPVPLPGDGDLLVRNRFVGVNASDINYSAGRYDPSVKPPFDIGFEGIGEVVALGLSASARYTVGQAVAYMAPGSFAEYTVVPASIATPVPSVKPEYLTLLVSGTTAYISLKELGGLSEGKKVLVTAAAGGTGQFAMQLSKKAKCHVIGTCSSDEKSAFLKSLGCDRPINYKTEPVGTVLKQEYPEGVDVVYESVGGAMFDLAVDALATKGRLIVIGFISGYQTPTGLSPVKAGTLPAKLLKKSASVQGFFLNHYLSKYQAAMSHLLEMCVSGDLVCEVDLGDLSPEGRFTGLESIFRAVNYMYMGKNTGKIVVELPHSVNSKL
# Chain of ZBTB43 (O43298 whole entry, looked up): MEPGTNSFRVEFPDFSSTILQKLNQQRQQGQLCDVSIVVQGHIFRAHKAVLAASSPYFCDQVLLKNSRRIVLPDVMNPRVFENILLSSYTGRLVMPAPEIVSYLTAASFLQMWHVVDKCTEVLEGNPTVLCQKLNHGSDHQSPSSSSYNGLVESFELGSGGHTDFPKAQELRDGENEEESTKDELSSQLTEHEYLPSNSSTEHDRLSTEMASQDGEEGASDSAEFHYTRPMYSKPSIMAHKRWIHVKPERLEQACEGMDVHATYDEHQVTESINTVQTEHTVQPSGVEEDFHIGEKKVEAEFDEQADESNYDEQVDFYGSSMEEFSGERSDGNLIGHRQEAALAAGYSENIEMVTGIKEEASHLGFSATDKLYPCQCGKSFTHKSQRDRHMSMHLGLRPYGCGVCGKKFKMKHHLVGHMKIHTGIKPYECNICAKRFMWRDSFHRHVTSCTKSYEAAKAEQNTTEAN
# Chain of YIPF5 isoform 3 (Q969M3 whole entry, looked up, canonical isoform): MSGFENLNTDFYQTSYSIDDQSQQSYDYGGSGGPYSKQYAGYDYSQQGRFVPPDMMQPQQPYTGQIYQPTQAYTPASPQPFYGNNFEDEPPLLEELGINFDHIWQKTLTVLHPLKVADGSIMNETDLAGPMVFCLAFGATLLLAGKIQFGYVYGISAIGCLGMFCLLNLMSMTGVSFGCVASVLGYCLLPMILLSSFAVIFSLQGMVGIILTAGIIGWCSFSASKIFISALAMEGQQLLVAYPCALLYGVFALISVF
# Chain of YAE1 (Q9NRH1 whole entry, looked up): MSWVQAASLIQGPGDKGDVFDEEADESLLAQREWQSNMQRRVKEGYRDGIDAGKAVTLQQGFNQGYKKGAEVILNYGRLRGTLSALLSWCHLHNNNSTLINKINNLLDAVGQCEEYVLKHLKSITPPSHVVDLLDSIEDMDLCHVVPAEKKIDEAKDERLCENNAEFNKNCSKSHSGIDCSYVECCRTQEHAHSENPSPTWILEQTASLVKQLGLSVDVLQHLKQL
# Chain of YIPF6 (Q96EC8 whole entry, looked up): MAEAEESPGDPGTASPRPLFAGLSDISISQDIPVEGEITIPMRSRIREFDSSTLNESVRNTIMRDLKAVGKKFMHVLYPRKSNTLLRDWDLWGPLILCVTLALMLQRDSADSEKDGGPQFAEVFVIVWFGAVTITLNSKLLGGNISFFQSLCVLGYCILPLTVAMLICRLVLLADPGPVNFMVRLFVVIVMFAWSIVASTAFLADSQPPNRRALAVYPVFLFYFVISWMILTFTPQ
# Chain of YWHAZ (UniProt P63104) (P63104 whole entry, looked up): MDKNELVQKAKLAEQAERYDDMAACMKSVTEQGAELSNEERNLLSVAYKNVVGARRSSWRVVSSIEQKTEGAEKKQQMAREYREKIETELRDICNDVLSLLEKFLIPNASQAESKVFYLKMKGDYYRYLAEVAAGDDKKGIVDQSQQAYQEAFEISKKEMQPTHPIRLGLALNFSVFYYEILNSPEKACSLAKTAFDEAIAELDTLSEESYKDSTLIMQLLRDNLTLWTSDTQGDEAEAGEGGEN
# Chain of YWHAB (P31946 whole entry, looked up): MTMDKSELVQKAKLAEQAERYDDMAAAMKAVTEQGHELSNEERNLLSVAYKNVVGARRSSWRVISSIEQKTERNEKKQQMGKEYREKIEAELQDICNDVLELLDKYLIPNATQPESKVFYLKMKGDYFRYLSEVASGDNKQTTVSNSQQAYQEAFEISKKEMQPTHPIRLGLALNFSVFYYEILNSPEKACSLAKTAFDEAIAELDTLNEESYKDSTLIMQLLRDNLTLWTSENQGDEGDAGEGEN
SMILES,log2 fold change [1],log2 fold change [2],log2 fold change [3],log2 fold change [4],log2 fold change [5],log2 fold change [6],log2 fold change [7],log2 fold change [8],log2 fold change [9],log2 fold change [10],log2 fold change [11],log2 fold change [12],log2 fold change [13],log2 fold change [14],log2 fold change [15],log2 fold change [16],log2 fold change [17],log2 fold change [18],log2 fold change [19]
O=C1NC(=O)C(c2cnc3ccccn23)=C1c1cn2c3c(cc(F)cc13)CN(C(=O)N1CCCCC1)CC2,-0.02,0.126,0.011,-0.087,0.032,0.01,0.026,-0.079,-0.064,-0.04,-0.095,-0.239,-0.025,-0.013,-0.043,-0.226,0.196,0.03,
CN1CCN(CCOc2cc(OC3CCOCC3)c3c(Nc4c(Cl)ccc5c4OCO5)ncnc3c2)CC1 [saracatinib],0.025,-0.027,-0.551 (active),0.072,0.007,-0.023,0,-0.034,0.069,0.014,0.234,-0.076,0.064,0.047,0.005,-0.149,-0.147,-0.072,
CCn1c(C(=O)N(C2CC2)C2CC2)cc2c3c(ncn3C)c(Nc3cc(C)n(C)n3)nc21,-0.018,-0.016,-0.243,0,-0.01,0.022,-0.077,-0.014,0.027,0.027,0.039,,0.017,0.044,0.154,-0.038,-0.033,0.018,0.005
O=C(CCCCCCNC(=O)c1cnc(N(c2ccccc2)c2ccccc2Cl)nc1)NO [citarinostat],0.04,-0.13,0.008,0.042,0.023,0.011,0.099,0.067,-0.077,0.001,0.02,-0.053,-0.013,0.121,0.106,,-0.173,0.028,
c1cc(OCCN2CCCCC2)cc(-c2n[nH]c3ccc(-c4nnc[nH]4)cc23)c1,-0.001,-0.156,-0.235,-0.051,-0.043,0.036,0,0.043,0.067,-0.019,0.105,0.095,0.05,-0.052,-0.017,,-0.026,-0.147,
CC[C@@H]1C(=O)N(C)c2cnc(Nc3ccc(C(=O)N[C@H]4CC[C@H](N5CCN(CC6CC6)CC5)CC4)cc3OC)nc2N1C(C)C [volasertib],-0.101,0.508,-0.038,0.134,0.058,-0.037,-0.265 (active),-0.247,-0.022,0.024,-0.073,-0.173,-0.016,-0.44 (active),0.754 (active),-0.063,,-0.085,
CCCCN(Cc1ccc(C(=O)NO)cc1)C(=O)Nc1ccccc1 [Nexturastat A],0.564,0.231,0.142,0.021,0.091,-0.011,0.046,-0.011,-0.144,-0.048,-0.063,0.34,-0.051,0.069,0.005,0.106,-0.203,0.11,
CCCS(=O)(=O)Nc1ccc(F)c(C(=O)c2c[nH]c3ncc(Cl)cc23)c1F,-0.037,-0.137,-0.217,-0.01,-0.096,0.004,0.047,0.033,-0.127,0.031,0.233,-0.05,0.228 (active),0.037,-0.012,0.091,,-0.019,
COC(=O)N[C@@H](C)CNc1nccc(-c2cn(C(C)C)nc2-c2cc(Cl)cc(NS(C)(=O)=O)c2F)n1 [encorafenib],0.007,0.041,0.242,-0.038,0.012,-0.042,0.052,0.02,-0.001,-0.003,-0.016,-0.156,-0.031,0.066,0.045,,0.065,-0.03,
Cc1ccc(Sc2cncc3sc(C(N)=O)cc23)cc1,-0.012,-0.124,0.03,-0.023,0.071,-0.018,-0.008,0.009,0.01,-0.033,0.079,-0.019,0.123,0.01,-0.015,0.008,,-0.064,
C[C@@H](N)c1ccc(C(=O)Nc2ccnc3[nH]ccc23)cc1,0.1,0.28,0,-0.089,-0.077,-0.013,-0.037,-0.04,0.163,-0.065,-0.302,0.179,-0.178,-0.071,-0.071,0.125,-0.013,-0.103,
C[C@H](Nc1ncnc2nc[nH]c12)c1cc2cccc(Cl)c2c(=O)n1-c1ccccc1 [duvelisib],-0.021,-0.208,0.062,0.163,-0.107,0.259,0.08,0.033,-0.084,0.056,-0.144,0.171,-0.084,-0.007,0.033,0.081,0.027,0.019,
Cn1cc(-c2ccc3nnc(C(F)(F)c4ccc5ncccc5c4)n3n2)cn1,0.043,-0.136,0.008,0.108,0.12,0.032,0.031,0.057,-0.071,-0.037,-0.066,-0.007,-0.045,-0.056,0.107,-0.009,-0.054,0.008,
Cc1cc(SCc2sc(-c3ccc(C(F)(F)F)cc3)nc2C)ccc1OCC(=O)O,0.021,-0.024,0.06,-0.04,0.015,-0.175,0,0.061,0.098,0.005,0.119,-0.02,0.012,0.002,-0.027,0.043,0.041,-0.034,
CS(=O)(=O)CCNCc1ccc(-c2ccc3ncnc(Nc4ccc(OCc5cccc(F)c5)c(Cl)c4)c3c2)o1 [lapatinib],-0.052,0.317,0.057,-0.13,-0.163,0.061,-0.028,0.01,-0.113,-0.016,0.219,-0.051,0.197,-0.023,-0.049,0.032,,0.111,
Cc1cccc(CC(=O)N2CCc3c2ccc(-c2cn(C)c4ncnc(N)c24)c3F)n1,0.008,-0.024,0.007,-0.042,0.06,-0.006,-0.05,0.041,0.198,-0.058,0.694 (active),,0.029,0.003,-0.041,0.016,-0.025,-0.063,
